# Assay results taken from PubChem BioAssay (NCI).
# About 79,000 compounds went through this panel and 15% of them were active in at least one assay; those are over-represented in the sample as a whole. A number with no mark means an inactive call. Activity calls are given as the source filed them. No stated cut-off is given here; in the data, active means growth inhibition above about 70%; inactive means the rest.
# Key:
# [1] = NCI Yeast Anticancer Drug Screen. Data for the rad52 strain (AID 147);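 further: 0% = growth of vehicle-treated control cultures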; details: S. cerevisiae rad52 mutant growth inhibition, active compounds read high
# Summary of the method: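 Compounds are applied to a genetically defined yeast strain lacking normal DNA damage repair, and inhibition of growth is expressed relative to cultures given vehicle only.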
# [2] = NCI Yeast Anticancer Drug Screen. Data for the wt1 strain (AID 149);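 further: 0% = growth of vehicle-treated wt1 cultures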; details: S. cerevisiae wt1 strain (SPY 50644) growth inhibition, active compounds read high
# Summary of the method: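 Vehicle-normalised growth inhibition; strain wt1; compound exposure.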
# [3] = NCI Yeast Anticancer Drug Screen. Data for the rad50EPP+ strain (AID 151);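 further: 0% = growth of vehicle-treated control cultures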; details: S. cerevisiae rad50 mutant strain, active compounds read high
# Summary of the method: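 Compounds were applied to the rad50EPP+ yeast strain, which bears a defined DNA repair alteration, and growth inhibition was determined relative to vehicle-treated cultures.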
# [4] = NCI Yeast Anticancer Drug Screen. Data for the mgt1 strain (AID 153); details: S. cerevisiae mgt1 mutant growth inhibition, active compounds read high
# Summary of the method: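 Strain: mgt1 yeast, one of a set carrying defined DNA damage repair or cell cycle control alterations. Compound-treated growth compared with vehicle.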
# [5] = NCI Yeast Anticancer Drug Screen. Data for the rad50 strain (AID 155);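 further: 0% = growth of vehicle-only cultures of the same strain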; details: S. cerevisiae rad50 strain growth inhibition, active compounds read high
# Summary of the method: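 A DNA repair-deficient yeast mutant serves as the test organism; compound-induced growth inhibition is calculated against vehicle-treated cells.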
# [6] = NCI Yeast Anticancer Drug Screen. Data for the mec2-1 strain (AID 157); details: S. cerevisiae mec2-1 strain, active compounds read high
# Summary of the method: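 Strain: mec2-1 (DNA repair/cell cycle alteration). Compound exposure, then growth measured; inhibition expressed relative to vehicle.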
# [7] = NCI Yeast Anticancer Drug Screen. Data for the rad14 strain (AID 159);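 further: 0% = growth of vehicle-treated control cultures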; details: S. cerevisiae rad14 strain growth inhibition, active compounds read high
# Summary of the method: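 Vehicle-treated cultures served as the baseline for growth inhibition of a DNA repair-mutant yeast strain exposed to each compound.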
# [8] = NCI Yeast Anticancer Drug Screen. Data for the sgs1 mgt1 strain (AID 161);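 further: 0% = growth of cultures given vehicle only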; details: S. cerevisiae sgs1 mgt1 strain, active compounds read high
# Summary of the method: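 Read-out: growth inhibition vs vehicle controls. Cells: mutant yeast strain deficient in DNA damage repair.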
# [9] = NCI Yeast Anticancer Drug Screen. Data for the CLN2oe strain (AID 163);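 further: 0% = growth of vehicle-only control cultures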; details: S. cerevisiae CLN2oe strain, active compounds read high
# Summary of the method: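 Growth of a genetically modified yeast strain is measured after compound exposure and compared with cultures given vehicle alone.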
# [10] = NCI Yeast Anticancer Drug Screen. Data for the cln2 rad14 strain (AID 165);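 further: 0% = growth equal to vehicle treated cultures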; details: S. cerevisiae cln2 rad14 strain, active compounds read high
# Summary of the method: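 Compounds are applied to the cln2 rad14 yeast strain, and growth is then compared with that of vehicle-treated cultures to give inhibition.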
# [11] = NCI Yeast Anticancer Drug Screen. Data for the bub3 strain (AID 167); details: S. cerevisiae bub3 mutant strain, active compounds read high
# Summary of the method: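 Inhibition values come from growth of compound-treated mutant yeast normalised to vehicle-treated controls.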
# [12] = NCI Yeast Anticancer Drug Screen. Data for the wt2 strain (AID 169);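 further: 0% = growth of vehicle-treated yeast cultures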; details: S. cerevisiae wt2 strain growth inhibition, active compounds read high
# Summary of the method: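 This strain belongs to a panel of yeast strains with defined genetic alterations in DNA damage repair or cell cycle control. Compounds are applied, and growth inhibition is measured against vehicle-treated cultures.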
# [13] = NCI Yeast Anticancer Drug Screen. Data for the mlh1 strain (AID 171);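 further: 0% = growth of vehicle-treated control cultures of the same strain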; details: S. cerevisiae mlh1 strain growth inhibition, active compounds read high
# Summary of the method: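 Growth of the mutant yeast strain after compound exposure, expressed as inhibition relative to vehicle-only controls.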
# [14] = NCI Yeast Anticancer Drug Screen. Data for the sgs1 strain (AID 173);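 further: 0% = growth of vehicle-only control cultures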; details: S. cerevisiae sgs1 mutant, active compounds read high
# Summary of the method: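 Growth of a yeast strain bearing a defined genetic alteration is measured after compound treatment. Inhibition is expressed relative to vehicle-only controls.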
# [15] = NCI Yeast Anticancer Drug Screen. Data for the mlh1 rad18 strain (AID 175); details: S. cerevisiae mlh1 rad18 strain growth inhibition, active compounds read high
# Summary of the method: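 Read-out is yeast growth inhibition, calculated against vehicle-only controls. The compound was applied to a strain engineered with DNA damage repair alterations.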
# [16] = NCI Yeast Anticancer Drug Screen. Data for the rad18 strain (AID 177); details: S. cerevisiae rad18 mutant growth inhibition, active compounds read high
# Summary of the method: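 Growth of the mutant yeast strain after compound exposure, normalised to vehicle-only cultures.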
# [17] = at 5.0 µM (retest, dose inferred, filed as 0.5)
# [18] = at 50.0 µM (retest, dose inferred, filed as 5.0)
compound,measurement,setting,value
CCN(CC)C(C)(C)C(=O)/C=C/c1ccccc1,growth inhibition,[1]; at 1.2 µM,-1%
same,growth inhibition,[1]; at 3.7 µM,-1%
same,growth inhibition,[1]; at 11.0 µM,0%
same,growth inhibition,[1]; at 33.0 µM,-1%
same,growth inhibition,[1]; at 100.0 µM,2%
same,growth inhibition,[2]; at 1.2 µM,0%
same,growth inhibition,[2]; at 3.7 µM,5%
same,growth inhibition,[2]; at 11.0 µM,2%
same,growth inhibition,[2]; at 33.0 µM,2%
same,growth inhibition,[2]; at 100.0 µM,4%
same,growth inhibition,[3]; at 1.2 µM,2%
same,growth inhibition,[3]; at 3.7 µM,6%
same,growth inhibition,[3]; at 11.0 µM,8%
same,growth inhibition,[3]; at 33.0 µM,6%
same,growth inhibition,[3]; at 100.0 µM,5%
same,growth inhibition,[4]; at 1.2 µM,-3%
same,growth inhibition,[4]; at 3.7 µM,-3%
same,growth inhibition,[4]; at 11.0 µM,-3%
same,growth inhibition,[4]; at 33.0 µM,-1%
same,growth inhibition,[4]; at 100.0 µM,2%
same,growth inhibition,[5]; at 1.2 µM,0%
same,growth inhibition,[5]; at 3.7 µM,2%
same,growth inhibition,[5]; [17],19%
same,growth inhibition,[5]; at 11.0 µM,0%
same,growth inhibition,[5]; at 33.0 µM,1%
same,growth inhibition,[5]; [18],80% (active)
same,growth inhibition,[5]; at 50.0 µM,17.2%
same,growth inhibition,[5]; at 100.0 µM,3%
same,growth inhibition,[6]; at 1.2 µM,1%
same,growth inhibition,[6]; at 3.7 µM,6%
same,growth inhibition,[6]; [17],-15%
same,growth inhibition,[6]; at 11.0 µM,5%
same,growth inhibition,[6]; at 33.0 µM,9%
same,growth inhibition,[6]; [18],47%
same,growth inhibition,[6]; at 50.0 µM,13.7%
same,growth inhibition,[6]; at 100.0 µM,4%
same,growth inhibition,[7]; at 1.2 µM,-3%
same,growth inhibition,[7]; at 3.7 µM,-3%
same,growth inhibition,[7]; at 11.0 µM,1%
same,growth inhibition,[7]; at 33.0 µM,5%
same,growth inhibition,[7]; at 100.0 µM,14%
same,growth inhibition,[8]; [17],42%
same,growth inhibition,[8]; [18],92% (active)
same,growth inhibition,[8]; at 50.0 µM,17.6%
same,growth inhibition,[9]; at 1.2 µM,-4%
same,growth inhibition,[9]; at 3.7 µM,-12%
same,growth inhibition,[9]; at 11.0 µM,-4%
same,growth inhibition,[9]; at 33.0 µM,1%
same,growth inhibition,[9]; at 100.0 µM,2%
same,growth inhibition,[10]; [17],-9%
same,growth inhibition,[10]; [18],46%
same,growth inhibition,[10]; at 50.0 µM,7.15%
same,growth inhibition,[11]; at 1.2 µM,-1%
same,growth inhibition,[11]; at 3.7 µM,-3%
same,growth inhibition,[11]; [17],9%
same,growth inhibition,[11]; at 11.0 µM,0%
same,growth inhibition,[11]; at 33.0 µM,-1%
same,growth inhibition,[11]; [18],77% (active)
same,growth inhibition,[11]; at 50.0 µM,17.8%
same,growth inhibition,[11]; at 100.0 µM,-5%
same,growth inhibition,[12]; at 1.2 µM,0%
same,growth inhibition,[12]; at 3.7 µM,-1%
same,growth inhibition,[12]; at 11.0 µM,-1%
same,growth inhibition,[12]; at 33.0 µM,3%
same,growth inhibition,[12]; at 100.0 µM,6%
same,growth inhibition,[13]; at 1.2 µM,2%
same,growth inhibition,[13]; at 3.7 µM,2%
same,growth inhibition,[13]; at 11.0 µM,3%
same,growth inhibition,[13]; at 33.0 µM,3%
same,growth inhibition,[13]; at 100.0 µM,5%
same,growth inhibition,[14]; at 1.2 µM,2%
same,growth inhibition,[14]; at 3.7 µM,1%
same,growth inhibition,[14]; at 11.0 µM,4%
same,growth inhibition,[14]; at 33.0 µM,6%
same,growth inhibition,[14]; at 100.0 µM,7%
same,growth inhibition,[15]; [17],57%
same,growth inhibition,[15]; [18],95% (active)
same,growth inhibition,[15]; at 50.0 µM,20.4%
same,growth inhibition,[16]; at 1.2 µM,1%
same,growth inhibition,[16]; at 3.7 µM,-1%
same,growth inhibition,[16]; at 11.0 µM,-1%
same,growth inhibition,[16]; at 33.0 µM,3%
same,growth inhibition,[16]; at 100.0 µM,6%
